CtBP-E1A blk: CtBP/E1A binding inhibition. 0.49% of 340,000 active. AlphaScreen GST-E1A/His-CtBP binding, 1536-well; hits give low values. activity change, % (test concentration not listed); in the data active = activity change below about -65%; inconclusive = mostly about -30% to -63%; note: % is set by controls: 0 for no effect and ±100 for the full control effect
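Protein mix (5X: 125 nM each GST-E1A, His-CtBP) was incubated with pinned compound 2 h at 37 deg C in dark, in 50 mM Tris pH 8.0 buffer with 300 mM NaCl. Glutathione donor and nickel acceptor beads followed; AlphaScreen signal read after 1 h.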
Six1-Eya2 inh: inhibitors of human Six1/Eya2 interaction. Q15475+O00167. AlphaScreen GST-Six1/His-Eya2 binding, biochemical; hits give low values. activity change, % (test concentration not listed). 0.56% of 360,000 active. AID 651725; in the data active = activity change below about -65%; inconclusive = mostly about -30% to -63%; note: % is set by controls: 0 for no effect and ±100 for the full control effect
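Six1/Eya2 binding was read as AlphaScreen signal after compounds were pinned into GST-Six1 plus His-tagged Eya2 (5X stock 250/500 nM) in pH 8.0 Tris/NaCl/TCEP buffer, beads added, then incubated 1 h, 37 C, dark.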
JMJD2A Tudor inh: inhibitors of human JMJD2A Tudor domain; O75164; Potency, µM (series often up to 114 µM), inactives show top-dose activity change, negative = inhibition, usual class: inhibitors; 4.4% of 390,000 active; AlphaScreen JMJD2A-Tudor / H3K4me3 peptide binding; AID 504339; note: potency is the fitted concentration of half-maximal effect; % is set by controls: 0 for no effect and ±100 for the full control effect; nearly all actives have a fitted effect of over 50% in size
G9a inh: blocks human histone lysine methyltransferase G9a. G9a H3K9 monomethylation, AlphaScreen, 2 h. Potency, µM (titrated, usually from 102 µM), for the others: at the top dose activity, negative = inhibition, most hits filed as inhibitors. 8.8% of 350,000 active. AID 504332; note: potency is the fitted concentration of half-maximal effect; % is set by controls: 0 for no effect and ±100 for the full control effect; nearly all actives have a fitted effect of over 75% in size
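AlphaScreen read-out: biotin-H3K9 peptide (500 nM) methylation by 20 nM enzyme with 20 uM SAM, 2 h at room temperature after 15 min compound preincubation; anti-monomethyl H3K9 antibody plus donor/acceptor beads, 10 min dark.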
BAZ2B inh: BAZ2B (human) inhibition | AlphaScreen BAZ2B-H3K14Ac peptide displacement | AID 504333 | Q9UIF8 | Potency, µM (doses to about 114 µM), inactives show top-dose activity change, negative = inhibition, actives largely listed as inhibitors | 4.4% of 360,000 active; note: potency is the fitted concentration of half-maximal effect; % is set by controls: 0 for no effect and ±100 for the full control effect; nearly all actives have a fitted effect of over 60% in size
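AlphaScreen luminescence quantifies BAZ2B engagement of H3K14Ac peptide; the protein and biotinylated peptide are both at 50 nM final, buffer PBS pH 7.4 with 0.01% Tween-20, all steps at room temperature.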
HP1b chromo inh: HP1-beta chromodomain-methylated histone interaction inhibition | P83916 | AlphaScreen HP1-beta / biotin-H3K9me3 peptide binding | Potency, µM (series often up to 114 µM), for the others: at the highest dose activity change, negative = inhibition, most hits filed as inhibitors | AID 540317 | 0.56% of 390,000 active; note: potency is the fitted concentration of half-maximal effect; nearly all actives have a fitted effect of over 70% in size
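Compound inhibition of the preformed complex between 50 nM HP1-beta and 50 nM biotinylated H3K9me3 peptide was read by AlphaScreen. Buffer was PBS pH 7.4 with 0.01% Tween-20. Incubations ran 30 min at room temperature, with 10 ug/mL donor/acceptor beads.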
An asterisk follows results filed as active; ? = inconclusive; / = no result given; [ ] = remark or other dose. Compounds with a hit are over-represented: about 10% of the library has one in this group of screens. Unless noted, calls come from the whole dose curve; as a rule, active = well fitted inhibition curve with a large enough effect; inconclusive = small, poorly fitted or top-dose-only effect; inactive = no such curve, though single readings can be large or run the other way.

SMILES	CtBP-E1A blk	Six1-Eya2 inh	JMJD2A Tudor inh	G9a inh	BAZ2B inh	HP1b chromo inh
COc1cccc(N2CCN(C3C(=O)c4ccccc4N3C(C)=O)CC2)c1 (stereo not drawn)	/	/	-19%	-6%[59 µM]	-37%	21%
CSCc1nnc(NC(=O)c2ccc(S(=O)(=O)N(CC(C)C)CC(C)C)cc2)o1	/	/	/	-3%[59 µM]	-35%	/
O=C(O)C1C2C=CC(C2)C1C(=O)Nc1ccc2c(c1)OCCO2 (stereo not drawn)	9	0	-11%[57.1 µM]	-2%	8%	56%
Cc1cc(-c2n[nH]c(=S)n2-c2ccccc2C)cs1	6	0	35µM*	1.3µM*	-4%	20%
COCCNC(=O)c1c[nH]n2c(=O)cc(C3CCN(C(=O)OC(C)(C)C)CC3)nc12	8	-1	-8%	56µM*	-21%	25%
COC(=O)Cn1c(CN2CCc3ccccc3C2)nc2c1c(=O)n(C)c(=O)n2C	-14	0	-15%	50µM*	12%	55%
CCOC(=O)COn1c(=O)c(=O)n(OC)c2ccccc21	-12	-2	?	-2%[12.7 µM]	12%	-26%
CN(C)c1ccc(NC(=O)C2C3C=CC(C3)C2C(=O)O)cc1 (stereo not drawn)	?	?	?	22µM*	35µM*	1%
CC1=CCC(/C=N\Nc2nnc3c(n2)[nH]c2ccccc23)CC1 (stereo not drawn)	/	/	/	-8%[59 µM]	50µM*	/
COc1ccc(-c2nnc3ccc(SC(C(C)=O)C(C)=O)nn23)cc1OC	11	-8	20µM*	2.2µM*	/	-1%
COc1cccc2c1cc1c(=O)n(CC(=O)O)nc(C)n12	/	/	-4%	-3%[59 µM]	-1%	42%
COc1cc(NC(=O)c2cc3nc(-c4ccc(C)cc4)cc(C(F)(F)F)n3n2)cc(OC)c1OC	/	/	-19%	-10%[59 µM]	-2%	3%
C(=N\N1CCN(Cc2cccc3ccccc23)CC1)/c1ccco1	?	?	56µM*	40µM*	?	45µM*
O=C(/C=C/[C@H]1O[C@@H](n2cnc3c(NC(=O)c4ccccc4)ncnc32)[C@H](O)[C@@H]1O)NCc1cccc2ccccc12	-22	7	/	/	/	/
CC(C)(C)OC(=O)N1CCC[C@H]1C(=O)NCc1ccc(Cl)cc1Cl	-5	5	45µM*	0%	-3%	-5%
COc1cc(-c2nc3ccc(N4CCN(C)CC4)cc3[nH]2)cc(OC)c1OC	-8	-26	-5%	40µM*	-35%	5%
CCOc1ccc(Nc2oc(-c3ccc(COc4ccc(OC)cc4)o3)nc2C#N)cc1	/	/	-33%	-25%[59 µM]	?	4%
CSc1ncccc1C(=O)NC1CCCCCCC1	-16	9	2%	9%	1%	22%
CCCCC(=O)Nc1ncc(S(=O)(=O)c2ccc([N+](=O)[O-])cc2)s1	-4	1	-12%	/	-6%	39%
CCOc1ccc(-c2ccc(CO)o2)cc1N	/	/	-35%	-32%[59 µM]	-35%	7%
O=C(O)CN1C(=O)/C(=C\c2cc(Br)ccc2OCc2ccc(F)cc2)SC1=S	-11	-2	?	45µM*	56µM*	?
COC(=O)c1ccc(C)c(NC(=O)CSc2sc3c(O)cc(=O)[nH]c3c2C#N)c1	-6	-22	50µM*	?	50µM*	-38%
COc1cccc(NC(=S)NCCN2CCOCC2)c1	15	13	-7%	23%[59 µM]	7%	15%
Cc1ccc(NC(=O)c2ccc3ncsc3c2)cc1S(=O)(=O)N(C)C	/	/	/	?	56µM*	/
COc1ccc2nc(NC(=O)CSc3n[nH]c(N)n3)sc2c1	-13	-4	-25%	56µM*	6%	13%
SMILES	CtBP-E1A blk	Six1-Eya2 inh	JMJD2A Tudor inh	G9a inh	BAZ2B inh	HP1b chromo inh
CCn1c(C)nc2cc(C(=O)N/N=C/c3ccc(N4CCOCC4)cc3)ccc21	0	-4	-20%[57.1 µM]	-11%	-21%	-17%
CCCCNS(=O)(=O)c1ccc(OCC(=O)OC)cc1	10	-3	1%	-2%[59 µM]	8%	26%
C/C(=C\C(=O)c1ccc(C)o1)Nc1ccc(C(=O)O)cc1C	1	0	28µM*	71µM*	?	-9%
COCC(=O)NCc1nc2cccnc2n1Cc1ccc(F)cc1	/	/	-12%	9%[59 µM]	0%	23%[57 µM]
COc1cc(/C=C2/S/C(=N/S(=O)(=O)c3ccccc3)NC2=O)c([N+](=O)[O-])cc1OC	-27	-17	-28%[57.1 µM]	-12%[12.7 µM]	71µM*	-4%
COc1ccc(N2CCN(c3cc(C)c4ccc(C)cc4n3)CC2)cc1	-2	?	?	8.9µM*	-38%	?
Cc1ccc(C(=O)CN(Cc2ccccc2)C2=NCCS2)cc1	13	20	-5%	?	-3%	42%
COc1ccc(C(=O)COC(=O)c2ccccc2O)c(OC)c1	9	6	?	-32%[59 µM]	50µM*	28%
CCn1c(SCC(=O)N2CCN(c3ccccc3)CC2)nnc1-c1ccncc1	/	/	/	1.8µM*	9%	/
COC(=O)c1ccc(OC(=O)C2CSC3(C)CCC(=O)N23)cc1 (stereo not drawn)	-24	4	6%	56µM*	0%	32%
CN1C(=S)N(c2ccccc2)C(=O)/C1=C/c1ccco1	6	-6	-28%	10µM*	-34%	6%
Cc1onc(-c2ccccc2)c1C(=O)OCC(=O)N1CCCCC1	-3	12	/	/	/	/
CCOC(=O)N1CCC(NCCNC(=O)c2ccc(Cl)cc2)CC1	-2	-5	2.8µM*	6.3µM*	?	-38%
O=C(c1ccco1)N1CCN(C(=O)c2ccc(-c3ccc([N+](=O)[O-])cc3)o2)CC1	5	-15	40µM*	/	/	-33%
CCC(=O)OC1(C)C(=O)C=C2C=C(c3ccsc3)OC=C2C1=O (stereo not drawn)	-8	-3	28µM*	?	50µM*	?
OCC[C@H]1C[C@@H](O)[C@H](O)[C@@]2(OCc3ccccc32)O1	-3	7	-8%	-9%[2.33 µM]	-8%	31%
COc1ccccc1N1N=C(c2ccc([N+](=O)[O-])cc2)CC1c1ccccc1 (stereo not drawn)	?	?	32µM*	22%[0.501 µM]	11µM*	?
O=C(NC1CCCC1)C1CCN(C(=O)c2ccc(Cl)cc2)CC1	4	-2	4%	-2%[59 µM]	4%	16%
CCOC(=O)[C@]12CCCC=C1N(CCC1=CCCCC1)C(=O)[C@H](CC(=O)NCc1cccc3ccccc13)C2	-7	-12	/	/	/	/
Cc1c(O)ccc(C(=O)CN2CCN(c3ccccc3)CC2)c1O	/	5	2%	45µM*	?	87%
O=C(O)c1cccc(Nc2nc(-c3ccc([N+](=O)[O-])cc3)nc3ccccc23)c1	6	1	-30%	?	56µM*	12%
CC(=O)Nc1nc(CC(C)C)cc(-c2ccco2)c1C#N	3	5	-5%	16µM*	4%	17%

Bioassay records from PubChem.
